Experimental data published in PubChem BioAssay.

Assay: growth of efflux-deficient E. coli DRC39 – strain DRC39, OD650, 48 h, E. coli filamentation inducers, primary screen (AID 1179);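 further: screen aims at cell division blockers that make cells filament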
Settings: E. coli DRC39 delta-acrAB growth, higher = more signal, called active from +8 up or from −8 down

z-score, inactive:
COC(=O)[C@@]1(Cc2ccc(F)cc2)[C@H]2c3cc(C(=O)N(C)C)n(CCc4ccc(O)c(O)c4)c3C[C@H]2CN1C(=O)c1ccccc1 0.157, CCOC(=O)C1=CC[C@@H](c2ccc(OC)cc2)N(S(=O)(=O)c2ccc(C)cc2)[C@H]1c1ccc(C)cc1 -0.148, [N-]=[N+]=NCc1ccccc1[C@@H]1OC(c2ccc(OCCCO)cc2)=N[C@]1(Cc1ccccc1N=[N+]=[N-])C(=O)O 0.499, COC(=O)[C@@]1(Cc2ccccc2)[C@H]2c3cc(C(=O)N(C)C)n(CCSC(=N)N)c3C[C@H]2CN1C(=O)c1ccccc1 -0.295, Cc1ccc(S[C@]2(C(=O)NC(C)C)CC(=O)N(C3CCCCC3)[C@@H]2c2ccc(CO)cc2I)cc1 -0.138, COC(=O)C(CC#Cc1ccc2c(c1)[C@]1(C(=O)N2)[C@H](C(=O)N2CCc3cc(OC)c(OC)cc3C2)[C@H]2C(=O)O[C@H](c3ccccc3)[C@H](c3ccccc3)N2[C@@H]1c1ccccc1OCCO)C(=O)OC 0.618, C=CC[C@@]12N=C(c3ccc(OCCCO)cc3)O[C@@H]1c1ccccc1N(CCC)C2=O 1.02, CCC(CC)C(O)C1C=CC2C(=O)N(c3ccccc3)C(=O)C2N1Nc1ccccc1F (stereo not given) 0.164, C=C(COC)/C(=C/C[C@H](OC(C)=O)c1ccccc1OCCO)c1cc(C(=O)OC)ccc1OC -0.653, CN(C)CCCC[C@@H]1NC(=O)[C@@H]2C[C@H](C(=O)NCCCCCN)[C@H](c3cccc(OCCO)c3)N2C1=O 2.02
